For part of these data: Measured potencies and affinities stand elsewhere.

Broadly, the Inhibition is the change of the read-out against control, counted positive when it falls.

In one test the test system is Staphylococcus aureus. The test can be described thus: Antibacterial activity against Staphylococcus aureus MRSA ATCC 43300 (CO-ADD:GP_020); MIC in CAMBH media using NBS plates, by Resazurin F(560/590). The note with it: Concentration 20 uM, ASSAY_TEST Inhibition of Bacterial Growth, detection method Resazurin, Fluorescence (ex560/em590), MEDIA CAMHB, plate type 384well, CORNING #3640, time 18 hr. The test is classed as functional. On the technique in general: Resazurin is reduced to fluorescent resorufin, in cell work by metabolically active cells.

For a further test, the system named is Acinetobacter baumannii. The test can be described thus: Antibacterial activity against Acinetobacter baumannii ATCC 19606 (CO-ADD:GN_034); MIC in CAMBH media using NBS plates, by Resazurin F(560/590). To be noted: Concentration 20 uM, ASSAY_TEST Inhibition of Bacterial Growth, detection method Resazurin, Fluorescence (ex560/em590), MEDIA CAMHB, plate type 384well, CORNING #3640, time 18 hr. Format: functional.

A further test deals with Escherichia coli. The test can be described thus: Antibacterial activity against Escherichia coli ATCC 25922 (CO-ADD:GN_001); MIC in CAMBH media using NBS plates, by Resazurin F(560/590). The test is classed as functional. The note with it: Concentration 20 uM, ASSAY_TEST Inhibition of Bacterial Growth, detection method Resazurin, Fluorescence (ex560/em590), MEDIA CAMHB, plate type 384well, CORNING #3640, time 18 hr.

Another test deals with Klebsiella pneumoniae. The note with it: Concentration 20 uM; ASSAY_TEST Inhibition of Bacterial Growth; detection method Absorption (OD600); MEDIA CAMHB; plate type 384well; NBS; CORNING #3640; time 18 hr.
A further test deals with Candida albicans. To be noted: 20 µM.
In another test the test system is Cryptococcus neoformans. The note with it: Concentration 20 uM; ASSAY_TEST Inhibition of Fungal Growth; detection method Resazurin; Absorption (OD600-OD570); plate type 384well; NBS; CORNING #3640.

For the compound `Cc1csc(/N=N/c2ccc(N(C)C)cc2)[n+]1[O-]`, the Inhibition in the test with Staphylococcus aureus was 7.37%; in the test on Acinetobacter baumannii, -4.68%; in the test with Escherichia coli it was 8.16%; with Klebsiella pneumoniae, 7.6%; in the test with Candida albicans, 0.83%; in the test on Cryptococcus neoformans it was -12.25%.

With `N=C(NOC(=O)c1ccccc1)C(Cc1ccccc1)C(=O)NOC(=O)c1ccccc1` (stereo unspecified), the Inhibition was 11.08% with Staphylococcus aureus; -11.45% with Acinetobacter baumannii; 18.34% in the test on Escherichia coli; 10.4% in the test with Klebsiella pneumoniae; 7.02% in the test with Candida albicans; -11.11% in the test on Cryptococcus neoformans.

On to `Cc1nc2[nH]c(=O)n(O)c(=O)c2s1`, for which the Inhibition in the test with Staphylococcus aureus was 4.12%; with Acinetobacter baumannii, -18.15%; in the test with Escherichia coli, 5.04%; in the test with Klebsiella pneumoniae, 12.49%; in the test with Candida albicans, 3.41%; in the test on Cryptococcus neoformans it was -6.64%.

As to `Cc1cc(=O)c2c(o1)C(=O)c1occc1C2=O`, the Inhibition in the test on Staphylococcus aureus is -16.99%; in the test on Acinetobacter baumannii, -9.35%; with Escherichia coli it was -16.26%; in the test on Klebsiella pneumoniae, 2.36%; in the test with Candida albicans, 7.04%; in the test on Cryptococcus neoformans, 24.84%.

For the compound `CC(C)n1cnc2c(S)ncnc21`, the Inhibition was 14.01% in the test on Staphylococcus aureus; -16.92% in the test on Acinetobacter baumannii; 12.98% with Escherichia coli; 11.21% in the test on Klebsiella pneumoniae; 2.47% in the test with Candida albicans; -6.64% in the test on Cryptococcus neoformans.

In the case of `CC(=O)Nc1cccc(NC(C)=O)n1`, the Inhibition with Staphylococcus aureus is 23.71%; with Acinetobacter baumannii, -5.95%; with Escherichia coli it was 17.6%; in the test with Klebsiella pneumoniae it was 13.05%; in the test on Candida albicans, -2.4%; in the test with Cryptococcus neoformans it was -1.6%.

On to `O=C(O)c1ccccc1C(=O)Nc1cccc([N+](=O)[O-])c1`, for which the Inhibition in the test on Staphylococcus aureus is -4.11%; in the test on Acinetobacter baumannii it was -9.98%; in the test with Escherichia coli, -2.38%; in the test with Klebsiella pneumoniae, 3.82%; with Candida albicans, 3.86%; with Cryptococcus neoformans, -3.03%.

As for `Sc1ncnc2c1ncn2C1CCCC1`, the Inhibition in the test on Staphylococcus aureus was 12.18%; with Acinetobacter baumannii, -2.05%; in the test with Escherichia coli, 10.82%; in the test with Klebsiella pneumoniae, 10.23%; in the test with Candida albicans, 3.52%; in the test with Cryptococcus neoformans, -6.41%.

Take `CCOC(=O)C1CC(C)=C(C)CC1C(=O)O` (stereo unspecified): the Inhibition in the test with Staphylococcus aureus was -6.63%; in the test on Acinetobacter baumannii it was 13.31%; in the test on Escherichia coli, 5.04%; with Klebsiella pneumoniae it was 7.81%; with Candida albicans it was 6.96%; with Cryptococcus neoformans it was -10.63%.

`Nc1ncncc1-c1ccc2ccccc2c1`: the Inhibition is 8.62% with Staphylococcus aureus; 6.7% in the test on Acinetobacter baumannii; 0.44% in the test with Escherichia coli; 17.13% in the test on Klebsiella pneumoniae; 5.79% in the test on Candida albicans; -7.84% in the test with Cryptococcus neoformans.

`COC(=O)c1c[n+]([O-])ccc1OC`: the Inhibition with Staphylococcus aureus was -9.06%; in the test on Acinetobacter baumannii, -1.68%; in the test on Escherichia coli it was -4.59%; with Klebsiella pneumoniae it was 7.09%; in the test with Candida albicans it was -2.55%; in the test on Cryptococcus neoformans it was -2.93%.

Regarding `OCCCCc1nccc2c1[nH]c1ccccc12`, the Inhibition was -6.35% in the test with Staphylococcus aureus; -7.04% in the test with Acinetobacter baumannii; -1.94% in the test with Escherichia coli; -0.62% in the test on Klebsiella pneumoniae; 2.78% with Candida albicans; -8.33% in the test with Cryptococcus neoformans.

Take `Cc1cccc(C)c1NC(=O)NCc1ccco1`: the Inhibition with Staphylococcus aureus is -11.45%; with Acinetobacter baumannii, 7.13%; in the test on Escherichia coli, 6.33%; with Klebsiella pneumoniae, 8.14%; with Candida albicans it was 2.89%; in the test on Cryptococcus neoformans, -10.4%.

For the compound `C#CCCOC(=O)Nc1ccccc1`, the Inhibition is 2.35% in the test with Staphylococcus aureus; -10.74% with Acinetobacter baumannii; 7.7% in the test with Escherichia coli; 4.67% with Klebsiella pneumoniae; 2.19% in the test with Candida albicans; -13.66% with Cryptococcus neoformans.

With `O=C(O)C(Cc1ccccc1N(CCO)CCO)N1C(=O)c2ccccc2C1=O` (stereo unspecified), the Inhibition was 11.82% with Staphylococcus aureus; 6.12% in the test on Acinetobacter baumannii; 3.59% in the test with Escherichia coli; 11.57% in the test with Klebsiella pneumoniae; 0.11% in the test with Candida albicans; -6.78% in the test on Cryptococcus neoformans.

For `O=C(O)CCN1c2ccccc2Sc2ccccc21`, the Inhibition in the test on Staphylococcus aureus was 8.2%; in the test with Acinetobacter baumannii it was -9.93%; in the test with Escherichia coli it was 16.66%; in the test on Klebsiella pneumoniae it was 14.48%; in the test with Candida albicans, 16.7%; in the test on Cryptococcus neoformans, -15.83%.

As for `CC(=O)Nc1ccc2cc3ccc(NC(C)=O)cc3nc2c1`, the Inhibition in the test with Staphylococcus aureus is 13.51%; with Acinetobacter baumannii it was 10.7%; in the test with Escherichia coli, 0.73%; with Klebsiella pneumoniae it was 15.61%; in the test with Candida albicans it was 3.5%; with Cryptococcus neoformans it was -4.12%.

Turning to `O=C(Nc1cccc2ccccc12)c1cc2c(cc1Br)OCO2`, the Inhibition was 5.22% in the test on Staphylococcus aureus; 3.29% in the test with Acinetobacter baumannii; 17.42% with Escherichia coli; 10.46% in the test with Klebsiella pneumoniae; 2.94% in the test with Candida albicans; -19.33% in the test on Cryptococcus neoformans.

For `O=C1c2cccc(Sc3ccccc3)c2C(=O)c2c(Sc3ccccc3)cccc21`, the Inhibition with Staphylococcus aureus is 13.79%; in the test on Acinetobacter baumannii, -8.62%; in the test on Escherichia coli it was 22.23%; in the test on Klebsiella pneumoniae, 3.23%; in the test on Candida albicans, 0.05%; with Cryptococcus neoformans, -7.69%.

On to `Nc1nc(S)c2ncn(C3CCCC3)c2n1`, for which the Inhibition was 16.34% with Staphylococcus aureus; -8.37% in the test on Acinetobacter baumannii; 6.43% in the test with Escherichia coli; 18.77% with Klebsiella pneumoniae; -3.88% in the test on Candida albicans; -14.08% with Cryptococcus neoformans.

As for `O=C1c2ccccc2C(O)(c2ccccc2)N1c1ccncc1` (stereo unspecified), the Inhibition is 8.72% in the test with Staphylococcus aureus; -12.43% in the test with Acinetobacter baumannii; 4.92% with Escherichia coli; 13.13% in the test with Klebsiella pneumoniae; 2.44% in the test with Candida albicans; -3.79% in the test on Cryptococcus neoformans.

The values are drawn from ChEMBL document CHEMBL4296182, “CO-ADD screening of NIH NCI Diversity Set V”.
